Experimental data taken from PubChem BioAssay AID540364 (The Scripps Research Institute Molecular Screening Center, 2011).
About 2,000 (0.56%) of roughly 360,000 compounds were called active.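 Rule for the calls: active = activation above the average of all compounds screened plus 3 SD, cutoff fixed separately per campaign (cut at about 7.5% in these data); inactive = the rest.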 This excerpt belongs to a sample that is enriched for actives.

Experiment: GAA850 frataxin promoter reporter upregulation – cell-based, luciferase luminescence, HEK293 lucGAA850, primary screen (AID 540364);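 note: 0% = DMSO wells and 100% = 10 µM SAHA wells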
Details: HEK293 lucGAA850 FXN promoter luciferase reporter, 24 h; at 6 µM; stronger effect = higher value; percent of 10 µM SAHA response
In the case of CN(C(=O)c1ccccc1)c1nccnc1C#N, the activation is reported as 1.95% (inactive). In the case of O=C(Nc1ccc(Cl)cn1)c1ccccc1-c1ccccc1, the activation is reported as 0.22% (inactive). With COC(=O)c1ccc(NC(=O)C23CC4CC(C2)CC(n2cnc(Cl)n2)(C4)C3)cc1 the activation was 2.12% (inactive). In the case of COc1cc(S(=O)(=O)N2CCN=C2c2ccccc2)ccc1Cl, the activation is reported as 2.5% (inactive). With COc1ccc(S(=O)(=O)N(C)C)cc1NC(=O)CSc1ncccn1 the activation was 2.15% (inactive). In the case of COc1ccc(C2Nc3ccccc3C(=O)N2c2ccc(Cl)cc2)cc1Cn1cc([N+](=O)[O-])cn1 (centres undefined), the activation is reported as 10.7% (active). With Cc1ccc(-c2c3c(=O)n(C)c(=O)n(C)c3cn2-n2cnnc2)cc1 the activation was 10.3% (active). With O=C(O)c1ccc(N/N=C/c2ccc3ncccc3c2)cc1 the activation was -3.19% (inactive). For COc1ccc(/C=C2\CCCC3C2=NN(C(=O)c2scnc2C)C3c2ccc(OC)cc2)cc1 (centres undefined), the activation was 1.94% (inactive). With COc1ccccc1N1CCN(C(=O)C(=O)N/N=C/c2ccccc2F)CC1 the activation was -1.01% (inactive). In the case of CN(CCc1ccccn1)C(=O)CCC1CCCN(Cc2ccccc2OC(F)F)C1 (centres undefined), the activation is reported as 0.65% (inactive). For CSc1nc(N)c(C#N)c(-c2ccccc2Cl)c1C#N, the activation was 16.1% (active). In the case of Cc1ccc(-n2nc(N)c3c(=O)oc(N(C)C)nc32)cc1, the activation is reported as -0.82% (inactive). For COc1ccccc1-c1c(C#N)c(N)nc2c1CCC2, the activation was 1.52% (inactive). In the case of C[C@H]1CN([C@@H](C)CO)C(=O)CCCn2cc(nn2)CO[C@@H]1CN(C)S(=O)(=O)c1ccc(-c2ccccc2)cc1, the activation is reported as -1.7% (inactive). For Nn1cnnc1N/N=C/c1cc([N+](=O)[O-])c(Cl)cc1Cl, the activation was -1.71% (inactive). For CCOC(=O)c1cc2cc(C)ccc2[nH]1, the activation was 7.85% (active). With COc1ccc(C#Cc2c(-c3ccc(OC)cc3)oc3ccc(-c4ccc5c(c4)OCO5)cc23)cc1 the activation was 0.99% (inactive). In the case of O=C1CC(c2c(F)cccc2Cl)C(n2cncn2)C(O)=C1C1NCCc2ccccc21 (centres undefined), the activation is reported as -1.97% (inactive). In the case of Cc1ccc(NC(=O)COc2ccc(/C=C3/NC(=O)NC3=O)cc2)cc1, the activation is reported as -1.99% (inactive). For COc1ccc(NC(=O)CC2C(=O)OCC3CCCCN32)cc1Cl (centres undefined), the activation was 3.58% (inactive). For COc1ccc(/C=C/C(=O)Nc2ccc(C34CC5CC(CC(O)(C5)C3)C4)cc2)cc1OC, the activation was 7.97% (active). In the case of CCCn1nnc2sc3c(c2c1=O)CCC(C)C3 (centres undefined), the activation is reported as 4.15% (inactive). With O=C(CC1NCCc2ccccc21)Nc1cccc(Cl)c1 (centres undefined) the activation was 7.89% (active). For COc1ccc(CN2[C@@H](CC(=O)O)c3cc(F)ccc3S2(=O)=O)cc1, the activation was 1.09% (inactive). For CO[C@H]1[C@@H]2C=CO[C@@H](O[C@H]3O[C@@H](CO)[C@H](O)[C@@H](O)[C@@H]3O)[C@@H]2[C@@]2(CO)O[C@@H]12, the activation was -1.13% (inactive). In the case of COC(=O)[C@]1(Cc2ccccc2)N[C@H](CN(C)S(=O)(=O)c2ccc(F)cc2)[C@@H]2C(=O)N(Cc3ccccc3)C(=O)[C@@H]21, the activation is reported as -3.95% (inactive). With CCn1c(CC(=O)Nc2ccccc2C)nnc1SCC(=O)NC1=NCCS1 the activation was -0.89% (inactive). In the case of Cc1ccc(S(=O)(=O)N(C)C)cc1NC(=O)C(C)OC(=O)c1ccc2ccccc2n1 (centres undefined), the activation is reported as 0.74% (inactive). With O=[N+]([O-])c1ccc(C=Nc2ccc(Cl)cc2Cl)s1 the activation was 9.39% (active). For O=C(COc1ccc(Cl)cc1)NCCS(=O)(=O)N1CCN(c2ccc(F)cc2)CC1, the activation was -2.02% (inactive). For CSc1ccccc1-c1nnc(-c2ccc(Cl)cc2)o1, the activation was 5.35% (inactive). With NC(=O)NCCCC(=O)O the activation was 1.1% (inactive). With CCC(C)c1ccc(NC(=S)N2CCCC2)cc1 (centres undefined) the activation was 2.31% (inactive). With Cc1ccn2c(-c3csc(Nc4ccc(C(=O)O)cc4)n3)c(C)nc2c1 the activation was 1.81% (inactive). With O=C(Cc1ccc(-n2c(=O)c3sccc3n(Cc3ccc(F)cc3)c2=O)cc1)NCc1ccco1 the activation was -1.57% (inactive). With Cc1ccc(-c2nnc(-n3nnc4ccccc43)c3ccccc23)cc1 the activation was 3.17% (inactive). In the case of CN(C)S(=O)(=O)c1ccc2oc(SCC(=O)Nc3ccccc3F)nc2c1, the activation is reported as 7.74% (active). For Cc1cc(C)n2nc(C(=O)NC(C)(C)C)nc2n1, the activation was -0.66% (inactive). In the case of CSc1ccc(-c2c(C#N)c(N)nc3c2c(C)nn3-c2ccccc2)cc1, the activation is reported as 0.67% (inactive). With CCCn1c(=NC(C)=O)c(C(=O)OCC)cc2c(=O)n3ccccc3nc21 the activation was 5.78% (inactive). With O=S(=O)(c1ccc(F)cc1)N1CCN(C(=S)NC2CCCC2)CC1 the activation was 3.66% (inactive). In the case of CCCc1c(C(=O)O)cnn1-c1ccc(Cl)cc1, the activation is reported as -0.1% (inactive). For Nc1ccc(C(=O)Nc2ccccc2N)cc1, the activation was 13.5% (active). With CCn1c(=O)c(=O)n(CC)c2cc(S(=O)(=O)N3CCc4ccccc43)ccc21 the activation was 0.26% (inactive). In the case of Cc1cc(C)nc(SC(C)C(=O)N/N=C/c2cccs2)n1 (centres undefined), the activation is reported as -1.1% (inactive). With CC1(c2ccc(Cl)cc2Cl)NC(=O)N(CC(=O)Nc2cccnc2Cl)C1=O (centres undefined) the activation was 0.61% (inactive). With COc1ccc(Br)cc1S(=O)(=O)N1CCN=C1C the activation was 2.93% (inactive). With CCOC(=O)C1(C)CCCN(C(=O)c2cccc(Cl)c2)C1 (centres undefined) the activation was -0.57% (inactive). With CC[C@@]12C(=O)N(c3ccccc3)C(=O)N1[C@H](c1ccc(Br)cc1)[C@@H]1C(=O)N(C(C)(C)C)C(=O)[C@@H]12 the activation was 15% (active). For COc1ccc(NC(=O)CSc2ccc(-c3ccco3)nn2)c(OC)c1, the activation was 0.41% (inactive). For COc1ccccc1C1=CC(=O)CCC1, the activation was -2.28% (inactive). With COc1ccc(Cl)cc1NC(=O)CN(C)C(=O)c1cc2ccccc2cc1OC the activation was 0.89% (inactive). With Cc1ccccc1-n1c(C)cc(/C=N/NC(=O)c2ccc(CN3CCOCC3)cc2)c1C the activation was 0.54% (inactive). In the case of CC(C)CCC(C)NC(=O)c1ccc2nccnc2c1 (centres undefined), the activation is reported as 9.19% (active). In the case of O=C(NCCCn1ccnc1)c1cc(Br)c(Br)s1, the activation is reported as 1.52% (inactive). With C[C@H](CO)N1C[C@H](C)[C@@H](CN(C)C(=O)c2cccc(F)c2)Oc2cc(-c3cncnc3)ccc2S1(=O)=O the activation was 0.78% (inactive). For CC(C)CC(=O)N/C(N)=N/c1nc2ccccc2s1, the activation was 4.47% (inactive). With CSc1ccc(CN2CCC2(C)C(=O)NCc2ccccc2Br)cc1 (centres undefined) the activation was 0.95% (inactive). For S=C(NCCCc1cnc[nH]1)NCCCN(Cc1ccc(Cl)c(Cl)c1)c1ccc(Br)cn1, the activation was -0.12% (inactive). With COc1ccc(Cl)cc1NC(=O)CN(C)C(=O)CNC(=O)C12CC3CC(CC(C3)C1)C2 the activation was 1.23% (inactive). In the case of CCOc1cc2[nH]c(=O)n(CCC(=O)NCc3ccc(OC)cc3)c(=O)c2cc1OCC, the activation is reported as 0.9% (inactive). With CNC(=O)c1ccc(CN(C)C(=O)c2cc(C3CC3)nc3c2cnn3C(C)C)cc1 the activation was 1.69% (inactive). For CCN1C[C@@H]2[C@@H]3C(=O)N(Cc4ccccc4)C(=O)[C@@H]3[C@](Cc3ccccc3)(C(=O)OC)N2C1=NC1CCCCC1, the activation was 0.85% (inactive). For CCCCc1ccc(NC(=S)N2CCCC(CO)C2)cc1 (centres undefined), the activation was 9.18% (active). In the case of CN(C)C(=S)N=c1ssc(=S)n1Cc1ccco1, the activation is reported as 16.1% (active). In the case of Cc1ccc(C(=O)N/C(=C/c2cccs2)C(=O)NCC2CCCO2)cc1 (centres undefined), the activation is reported as 0.61% (inactive). For C=C1c2c(Cl)ccc(O)c2C(O)=C2C(=O)[C@]3(O)C(O)=C(C(N)=O)C(=O)[C@@H](N(C)C)[C@@H]3[C@@H](O)C12 (some centres undefined), the activation was 13.5% (active). With O=C1N=C(N2CCCC2)S/C1=C\c1cccc(Br)c1 the activation was 8.18% (active). For COc1ccc(CNC(=O)c2ccc(-c3cccnc3)c3ccoc23)cc1OC, the activation was 1.42% (inactive). With O=C(NC1CCCCCCC1)c1cccs1 the activation was 1.55% (inactive). With N#CCSc1nc2ccc(N3CCOCC3)cc2c(=O)n1CCc1ccccc1 the activation was -2.84% (inactive). With CCN(C(=O)COC(=O)C1CCN(S(=O)(=O)c2ccc(C)c(C)c2)CC1)C1CCS(=O)(=O)C1 (centres undefined) the activation was 0.06% (inactive). In the case of CCCOP(=O)(c1ccc(N(C)C)cc1)C(O)c1cc(OC)c(OC)c(OC)c1 (centres undefined), the activation is reported as 0.98% (inactive). With Cn1c(CCN2CCCCCC2)nc2cc(NC(=O)Nc3ccccc3)ccc21 the activation was 10.5% (active). In the case of CCOc1ccccc1NS(=O)(=O)c1cc2c3c(c1)C(C)C(=O)N3CCC2 (centres undefined), the activation is reported as 3.36% (inactive). For Cc1cccc(NC(=O)CN2CCCN(S(=O)(=O)c3ccc(Br)s3)CC2)c1, the activation was 0.67% (inactive). For Cc1cc(C(=O)O)c(S(C)(=O)=O)s1, the activation was -0.08% (inactive). For CC1(C)CC(=O)CC2(C1)NCC(c1ccccc1Cl)c1c2[nH]c2ccccc12 (centres undefined), the activation was -7.14% (inactive). In the case of CCCCc1ccc(S(=O)(=O)NC(=O)C2(C)CCN2C(=O)c2c(C)noc2C)cc1 (centres undefined), the activation is reported as 1.5% (inactive). With CC1(C(=O)NCc2cccc3ccccc23)CCN1Cc1ccc(-c2ccccc2)o1 (centres undefined) the activation was 10% (active). For COc1ccc(OC)c(S(=O)(=O)N(C)CC(=O)N2CCN(c3ccccc3)CC2)c1, the activation was -1.26% (inactive). In the case of CC(C)c1cc(C(=O)N/N=C/C(Br)=C/c2ccccc2)n[nH]1, the activation is reported as 9.41% (active). For OC(c1ccc(Cl)c(F)c1)c1ncc(-c2ccccc2Cl)[nH]1 (centres undefined), the activation was 0.22% (inactive). In the case of CCC(=O)Nc1ccc2c(c1)nc(CCN1CCN(c3ccccn3)CC1)n2C, the activation is reported as 1.46% (inactive). With CCOc1cc(S(=O)(=O)NCc2ccc3c(c2)OCO3)ccc1F the activation was 1.09% (inactive). In the case of Cc1ccc2c(c1)N(CC(=O)NCC1CCCO1)C(=O)CO2 (centres undefined), the activation is reported as 0.58% (inactive). For CCc1ccc(N(CC(=O)NCc2cccnc2)S(=O)(=O)c2ccccc2)cc1, the activation was -0.07% (inactive). For COCC(C)n1c(SCc2ccc(C(=O)OC)o2)nc2ccccc2c1=O (centres undefined), the activation was 2.64% (inactive).
